L3MBTL1 block: L3MBTL1 (human) inhibition; AlphaScreen L3MBTL1–H3K9me1 peptide binding; Q9Y468; Potency, µM (series often up to 57.1 µM), without a hit: at the top dose activity, negative = inhibition, hits mostly inhibitors; AID 485360; 0.66% of 230,000 active; note: % is set by controls: 0 for no effect and ±100 for the full control effect; nearly all actives have a fitted effect of over 60% in size
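AlphaScreen assay: L3MBTL1 (50 nM final) was preincubated 30 min at room temperature with biotinylated H3(1-15)K9me1 peptide (75 nM final), then 30 min with library compounds; streptavidin donor and nickel chelate acceptor beads (10 ug/mL final) added, 30 min dark.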
BAZ2B inh: inhibitors of human BAZ2B bromodomain | Q9UIF8 | AlphaScreen BAZ2B-H3K14Ac peptide displacement | Potency, µM (top dose mostly 114 µM), without a hit: at the highest dose activity change, negative = inhibition, usual class: inhibitors | 4.4% of 360,000 active | AID 504333; note: % is set by controls: 0 for no effect and ±100 for the full control effect; nearly all actives have a fitted effect of over 60% in size
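Multi-concentration screen (max 110 uM) measuring displacement of acetylated histone H3 peptide from BAZ2B by AlphaScreen, using 50 nM protein, 50 nM peptide and 10 ug/mL streptavidin donor plus Ni-chelate acceptor beads.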
HP1b chromo inh: inhibitors of HP1-beta chromodomain binding to methylated histone tails. Potency, µM (highest dose often 114 µM), inactives show at the highest dose activity change, negative = inhibition, usual class: inhibitors. AlphaScreen HP1-beta / biotin-H3K9me3 peptide binding. 0.56% of 390,000 active. P83916; note: nearly all actives have a fitted effect of over 70% in size
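AlphaScreen: HP1-beta (50 nM) preformed 30 min with biotin-H3(1-18)K9me3 peptide (50 nM) in PBS pH 7.4, 0.01% Tween-20. Compound added for 30 min at RT, then streptavidin donor/nickel chelate acceptor beads (10 ug/mL) for 30 min.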
Sfp inh: blocks B. subtilis Sfp PPTase activity. Q9F4F7. Biochemical Sfp PPTase activity, qHTS. Potency, µM, for inactives: largest response in the series, negative = inhibition, usual class: inhibitors. 3.5% of 310,000 active;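 note: the enzyme is Sfp with the accession as filed and its product quenches rhodamine fluorescence; 0% = enzyme reaction without inhibitor and -100% = no enzyme wells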
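Compounds were incubated with enzyme (final 15 nM) for 15 min at room temperature before substrate addition started the reaction. Fluorescence at 525 nm excitation, 598 nm emission was recorded immediately and after 30 minutes.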
G9a inh: G9a (human) methyltransferase inhibition | G9a H3K9 monomethylation, AlphaScreen, 2 h | Q96KQ7 | Potency, µM (highest dose often 102 µM), for the others: at the highest dose activity, negative = inhibition, hits mostly inhibitors | 8.8% of 350,000 active | AID 504332; note: % is set by controls: 0 for no effect and ±100 for the full control effect; nearly all actives have a fitted effect of over 75% in size
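Compounds were preincubated with 20 nM G9a for 15 min, after which biotinylated H3K9 peptide (500 nM) and SAM (20 uM) started a 2 h room-temperature reaction. Monomethylated product was quantified by antibody-based AlphaScreen chemiluminescence.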
JMJD2A Tudor: inhibitors of human JMJD2A Tudor domain; O75164; AlphaScreen JMJD2A-Tudor / H3K4me3 peptide binding; Potency, µM (titrated, usually from 114 µM), for inactives: at the highest dose activity change, negative = inhibition, most hits filed as inhibitors; 4.4% of 390,000 active; note: % is set by controls: 0 for no effect and ±100 for the full control effect; nearly all actives have a fitted effect of over 50% in size
An asterisk follows results filed as active; ? = inconclusive; / = no result given; ! = not active in a repeat; [ ] = another dose, or the depositor's remark. Compounds with a hit are over-represented: about 12% of the library has one in this group of screens. Calls come from the whole dose curve; as a rule, active = well fitted curve in the direction sought with a large enough effect; inconclusive = small, poorly fitted or top-dose-only effect, or another doubt; inactive = no such curve, though single readings can be large; an effect the other way counts as inactive or inconclusive. Potency is the fitted concentration of half-maximal effect.

SMILES | L3MBTL1 block | BAZ2B inh | HP1b chromo inh | Sfp inh | G9a inh | JMJD2A Tudor
Cc1ccc(Cn2c(C(=O)O)c(CNC3CCCC3)c3ccc(C)cc32)cc1 | / | -30% | 0% | / | -28%[59 µM] | -17%
COc1ccc(-c2cc3ccc(OCC(C)=O)cc3oc2=O)cc1OC | / | -14% | 25% | 18% | 6% | 3%
CC(Sc1nnc(N)s1)C(=O)Nc1ccc2c(c1)OCO2 (stereo not drawn) | -3% | 12% | 34% | / | 45µM* | -27%
COc1cc(CNCCO)cc(Cl)c1OCc1ccc(Cl)cc1Cl | -26% | ? | 20% | 20µM* | -40%[59 µM] | ?
CCCN1CCC(=O)N(C(CSc2ccc(OC)cc2)CC(C)C)CC1 (stereo not drawn) | / | / | 17% | 3% | / | -24%
CCNc1ncc2nc(-c3ccc(Cl)cc3)c(=O)n(-c3ccccc3)c2n1 | / | / | / | 28% | -1%[12.7 µM] | /
Cc1cc(Nc2sc(C(=O)c3ccc(F)cc3)c(N)c2C(=O)Nc2ccc(F)cc2)ccc1Cl | / | ? | -2% | / | ? | ?
Cn1cnnc1SC/C(O)=C(\C#N)c1nc2ccccc2[nH]1 | 3% | 50µM* | 12% | -26% | ? | 25µM*
N#Cc1ccsc1NC(=O)c1cccc([N+](=O)[O-])c1 | / | -4% | 7% | 40µM* | -32% | -17%
CCS(=O)(=O)N1CC(=O)N(c2ccc(Cl)cc2C)C(C)(C(=O)NC2CCCCCC2)C1 (stereo not drawn) | / | 4% | 47% | / | -2%[59 µM] | -4%
Cn1c(SCC(=O)N2CCN(Cc3ccccc3)CC2)nnc1-c1ccncc1 | 5%[11.4 µM] | -1% | 30% | 16% | 11µM* | -10%
CCCN1CNc2c(c(=O)[nH]c(=S)n2CCc2ccccc2C)C1 | / | / | 34% | / | / | -16%
O=C(CNC(=O)c1ccc(Cl)cc1Cl)NCCCn1ccnc1 | / | -6% | 18% | -7% | -1% | 8%
N#Cc1ccsc1NC(=O)c1ccc(Cl)c([N+](=O)[O-])c1 | 24% | -29% | 4% | -3% | / | -6%
CCOC(=O)c1sc(NC(=O)c2cc(-c3ccccc3C)nc3ccccc23)c(C#N)c1C | / | -7% | 6.3µM* | 45µM* | 1.6µM* | -34%[11.4 µM]
COc1ccc(-c2noc(CSc3nnc(-c4ccncc4)n3-c3ccc(C)c(C)c3)n2)cc1 | / | -13% | 31% | / | -3%[59 µM] | -33%
Cc1ccccc1OCc1nnc(SCCN2CCCC2)n1-c1ccccc1 | -1% | 79µM* | 23% | 2% | -32% | -4%
CSc1nnc(C)c(/C=C/NOCc2ccc(Cl)cc2)n1 | -1% | ? | -18% | 14% | 13µM* | ?
Fc1ccc(C(c2nnnn2Cc2cccs2)N2CCN(C3CCCC3)CC2)cc1 (stereo not drawn) | 10% | ? | 16% | 5% | -25%[59 µM] | -5%
CCN(CCCNC(=O)CCCn1c(=O)[nH]c2ccccc2c1=O)c1cccc(C)c1 | -9% | ? | -12% | -7% | 13µM* | -28%[57.1 µM]
Cc1cc(NC(=O)c2cccnc2)cc(-c2nc3cc(Cl)ccc3o2)c1O | / | 16% | 66% | / | 45%[59 µM] | -19%
Cc1ccc(S(=O)(=O)N2CCN(c3nc(C(N)=O)nc4ccccc34)CC2)cc1 | / | / | 36% | / | / | -9%
CC1=NN(C(N)=S)C(=O)C1N=Nc1ccccc1O (stereo not drawn) | ? | 50µM* | 47% | 10% | / | 56µM*
O=C1c2cccc3cccc(c23)C(=O)N1/N=C/c1ccc(O)cc1O | -9% | 6% | 18% | 27% | 8%[59 µM] | -26%
COc1cc(/C=N/Nc2nc3ccccc3o2)cc(OC)c1O | / | -25% | 25% | ? | 40µM* | ?
COc1cccc(C(C[N+](=O)[O-])c2c(C)[nH]n(-c3ccccc3)c2=O)c1 (stereo not drawn) | / | ? | -11%[57 µM] | 28µM* | 10µM* | -32%

High-throughput results (PubChem)
